Hits are enriched below; roughly 7.3% of the tested compounds scored in any of these assays.
NIH3T3 tox: Cytotoxic Profiling in NIH 3T3 Cell Line of Diverse Libraries Using Quantitative High-Throughput Screening; actives 4.3% (n = 94,000); NIH 3T3 viability, CellTiter-Glo ATP luminescence, 48-72 h; AID 1345082, 2018; Potency, µM (series often up to 96.7 µM), actives largely listed as inhibitors; note: nearly all actives have a fitted effect of over 55% in size
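Mouse fibroblast NIH 3T3 cells, 400 per well, received compound via pintool and were incubated for 48 or 72 hr prior to CellTiter-Glo ATP luminescence measurement.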
SNCA expr inhib: Primary qHTS assay for inhibitors of alpha-synuclein gene (SNCA) expression; HEK-293 SNCA-luciferase knock-in, luminescence, 24 h; Potency, µM (doses to about 57.2 µM), most hits filed as inhibitors; actives 0.17% (n = 140,000); note: nearly all actives have a fitted effect of over 45% in size
HEK293 tox: Cytotoxic Profiling in HEK 293 Cell Line of Diverse Libraries Using Quantitative High-Throughput Screening; HEK 293 viability, ATP luminescence (CellTiter-Glo), 48-72 h; Potency, µM (highest dose often 115 µM), most hits filed as inhibitors; actives 6.6% (n = 94,000); AID 1345083, 2018; note: nearly all actives have a fitted effect of over 60% in size
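HEK 293 cells seeded at 250 cells/well were exposed to compound for 48 or 72 hr at 37 degree Celsius. Viability taken as ATP content by CellTiter-Glo luminescence.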
SNCA viab count: GF-AFC viability counterscreen for inhibitors of alpha-synuclein gene (SNCA) expression; Potency, µM (series often up to 57.1 µM), usual class: cytotoxic; HEK-293-SNCA-luc viability, GF-AFC fluorescence, 24 h; AID 1671193, 2021; actives 0.12% (n = 150,000); note: nearly all actives have a fitted effect of over 30% in size
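Cytotoxicity counterscreen: after 24 h compound treatment of genome-edited SNCA-luciferase HEK-293 cells, live-cell protease substrate GF-AFC read by fluorescence after 30 min; activity scaled between DMSO (0%) and medium-only (-100%), curves Hill-fitted.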
FLuc inh: Firefly luciferase inhibition profiling of diverse chemical library using quantitative high-throughput screening. purified P. pyralis luciferase, luminescence, biochemical. Potency, µM (titrated, usually from 115 µM), actives largely listed as inhibitors. Luciferin 4-monooxygenase (Photinus pyralis), P08659. actives 2.5% (n = 76,000); note: nearly all actives have a fitted effect of over 65% in size
Target sequence (P08659 whole entry, looked up): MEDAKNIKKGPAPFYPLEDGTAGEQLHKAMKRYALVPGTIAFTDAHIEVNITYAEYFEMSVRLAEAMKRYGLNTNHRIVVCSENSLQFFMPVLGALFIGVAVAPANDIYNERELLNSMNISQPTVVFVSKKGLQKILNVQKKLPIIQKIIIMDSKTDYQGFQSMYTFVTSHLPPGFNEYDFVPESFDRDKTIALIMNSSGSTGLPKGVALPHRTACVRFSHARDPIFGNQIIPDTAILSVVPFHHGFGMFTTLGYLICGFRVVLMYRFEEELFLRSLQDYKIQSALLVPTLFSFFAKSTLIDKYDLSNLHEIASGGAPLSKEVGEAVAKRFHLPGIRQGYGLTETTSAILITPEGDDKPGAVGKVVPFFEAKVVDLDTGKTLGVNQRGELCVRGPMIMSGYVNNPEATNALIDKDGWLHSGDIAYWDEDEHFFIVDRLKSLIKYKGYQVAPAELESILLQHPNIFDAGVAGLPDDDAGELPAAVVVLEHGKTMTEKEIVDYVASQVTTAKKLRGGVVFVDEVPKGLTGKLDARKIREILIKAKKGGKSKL
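Purified 10nM P. pyralis luciferase with 10uM D-luciferin and 10uM ATP in 50mM Tris acetate pH 7.5, 10mM Mg acetate, 0.01% Tween-20, 0.05% BSA. qHTS titration; luminescence read by CCD imager.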
IP6K1 inhibitor: Primary qHTS assay for small molecule inhibitors of Inositol hexaphosphate kinase 1 (IP6K1). actives 0.81% (n = 140,000). Inositol hexakisphosphate kinase 1 (Homo sapiens), Q92551. AID 1645851, 2021. activity change, % (series mostly up to about 58 µM). IP6K1 kinase, ADP-Glo luminescence, 2 h; active compounds read low; in the data active = activity change below about -25%
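ADP-Glo luminescence measures ADP made by human IP6K1 during a 2 h RT reaction with ATP/IP6 (mix at 1.3 mM/130 uM); top library doses 57.5 and 19.1 uM final.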
Each line names hits and unclear results; the compound was inactive in the other large screens. Unless noted, calls come from the whole dose curve; as a rule, active = well fitted curve in the direction sought with a large enough effect; inconclusive = small, poorly fitted or top-dose-only effect, or another doubt; inactive = no such curve, though single readings can be large; an effect the other way counts as inactive or inconclusive.

COc1cccc(N2CCN(c3nc(C(=O)NCc4ccco4)cs3)CC2)c1	NIH3T3 tox inconclusive, HEK293 tox 45µM
COc1cccc(-c2cc(C(=O)NCC#N)c3cnn(C)c3n2)c1	NIH3T3 tox 40µM, HEK293 tox inconclusive (no result: SNCA expr inhib, SNCA viab count, FLuc inh)
O=C1NCCOCCN(C(=O)Nc2ccc3c(c2)OCCO3)[C@@H]2CCCC[C@H]12	FLuc inh 16µM
O=C(NC1CC1)c1nc(-c2cccc(F)c2)c2cnccn12	NIH3T3 tox inconclusive, HEK293 tox inconclusive
O=C(c1ccc(C(F)(F)F)cc1)N1CCC2(CC1)COc1ccccc1NC2=O	NIH3T3 tox inconclusive, HEK293 tox 79µM
O=Cc1cccc(N2CCN(C(=O)c3ccc4c(c3)OCO4)CC2=O)c1	NIH3T3 tox inconclusive, SNCA expr inhib inconclusive (no result: FLuc inh)
Cc1cc(=O)n(CC(=O)Nc2ccccc2C)c(-c2ccccc2)n1	none
Fc1ccc(Nc2cnc3ccc(N4CCOCC4)nn23)cc1F	NIH3T3 tox inconclusive, HEK293 tox inconclusive
CC(C)Cn1c(=O)c(C(=O)N2CCN(C(=O)c3ccccc3)CC2)nc2cccnc21	none (no result: FLuc inh)
CC(C)n1nc(OC(C)(C)C(=O)NCCc2cccnc2)c2cc(CN3CCOCC3)ccc21	NIH3T3 tox inconclusive
O=C1c2cc(N3CCOCC3)nc(-c3cccnc3)c2CN1c1ccccc1	NIH3T3 tox inconclusive
Cc1ccsc1CN1CC(Oc2ccc(-c3noc(C4CCOCC4)n3)cc2)C1	NIH3T3 tox 40µM, HEK293 tox 20µM (no result: FLuc inh)
O=C(Nc1cccc(-c2nnc3n2CCCC3)c1)c1ccc(F)c(F)c1	HEK293 tox inconclusive
O=C(NCCN1CCOCC1)c1nc2sccn2c1-c1ccccc1	none (no result: FLuc inh)
COc1ccccc1-c1cccc(CN2CCCC(C(=O)NCc3ccc(F)cc3)C2)c1 (centres undefined)	NIH3T3 tox 31.6µM, HEK293 tox 31.6µM (no result: FLuc inh)
Cc1noc2c(NC3CCC(O)CC3)cc(-c3cccnc3)nc12 (centres undefined)	NIH3T3 tox 25.1µM
COc1ccccc1-c1cccc(CN2CCCC(C(=O)NCc3cccnc3)C2)c1 (centres undefined)	NIH3T3 tox 35.5µM, HEK293 tox inconclusive (no result: FLuc inh)
CC(C)C(=O)NC1CN(c2ccnc3ccnn23)C1	none (no result: FLuc inh)
CCn1ccnc1CN(C)Cc1cn(Cc2ccccc2)nc1-c1ccc2c(c1)OCO2	NIH3T3 tox inconclusive, HEK293 tox inconclusive
Cc1noc(C)c1-c1ncc2c(n1)OCCN(Cc1ccccc1)C2=O	NIH3T3 tox inconclusive
Cc1ccc(C(=O)N(C)Cc2cccc(C(F)(F)F)c2)cc1	NIH3T3 tox inconclusive, HEK293 tox 100µM
CC1(C(=O)NCC2CC2)CCc2cnc(NCc3ccccc3)nc21 (centres undefined)	NIH3T3 tox inconclusive, SNCA expr inhib inconclusive, HEK293 tox 40µM
N#CCNC(=O)[C@@H]1CCCN1c1ccnc2ccnn12	none (no result: SNCA expr inhib, SNCA viab count, FLuc inh)
COc1ccc(CN2Cc3[nH]nc(-c4cnc(OC)nc4)c3CC2=O)cc1	NIH3T3 tox 8.9µM

Assay outcomes deposited in PubChem by National Center for Advancing Translational Sciences (NCATS).
